In PubChem BioAssay (NCATS) one finds outcome, Potency and activation data, which are given here for 39 compounds.

“And” between values parts separate entries of the source, which are not always exact repeats. Identical values can stand only once. Records with an inconclusive call do not appear. Values without a mark were called inactive. The source made the active and inactive calls. Unless noted, the call rests on the fitted dose curve; in most records, active means well fitted curve in the direction sought with a large enough effect; inconclusive means small, poorly fitted or top-dose-only effect, or another doubt; inactive means no such curve, though single readings can be large; an effect the other way counts as inactive or inconclusive.

The nature of experiment [1]: S16 Schwann cell viability assay (CellTiter-Glo assay) (AID 624031).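 Further: native untransfected S16 rat Schwann cells; plate controls were DMSO-treated cells for no effect and cell-free wells for full effect; nearly all actives have a fitted effect of over 70% in size.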 Conditions: S16 rat Schwann cells viability, 24 h; series mostly up to 57.5 µM. In a few lines:
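Counter-screen for cytotoxicity: parental S16 rat Schwann cells lacking the PMP22 reporters, treated 24 h with compound, viability from cellular ATP by CellTiter-Glo luminescence, normalized to DMSO (0%) and no-cell wells.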
On the technique in general: Cellular ATP, detected with luciferase, serves as a proxy for viable cell number.

Experiment [2] can be described thus: S16 Schwann cell PMP22 intronic element firefly luciferase assay (AID 624032). Further: nearly all actives have a fitted effect of over 30% in size. Further: potency means the concentration at half of the fitted maximal effect. The following applies: S16 rat Schwann cells, PMP22 element FLuc, 24 h; series mostly up to 57.5 µM. In a few lines: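 Luciferase reporter of PMP22 intronic-element expression in stably transfected S16 rat Schwann cells, read by ONE-Glo luminescence after 24 h compound exposure at 37 C. Activity scaled between DMSO (0%) and positive-control PTC124; concentration-effect curves quality-classified.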

Experiment [3] in a line: S16 Schwann cell PMP22 intronic element beta-lactamase assay (AID 624044; calls by dose curve;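 further: 0% = DMSO and -100% = potassium clavulanate positive control; nearly all actives have a fitted effect of over 15% in size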). The following applies: S16 rat Schwann cells, PMP22 element beta-lactamase FRET, 24 h; series mostly up to 38.3 µM. The gist of the method:
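Rat S16 Schwann cells with beta-Lac driven by a PMP22 intronic element, compound-treated 24 h at 37 °C. LiveBLAzer FRET B/G read: 460 nm normalized to potassium clavulanate vs DMSO; 535 nm FRET as viability; concentration-effect curves classified.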

A short description of experiment [4]: qHTS assay for small molecule activators of the p53 signaling pathway (AID 651743; active means well fitted activation curve with a large enough effect in the signal ratio, not every such curve was filed as active; the % refers to the signal ratio; further: % of control where 0% means no effect). Conditions: HCT-116 p53RE-bla, beta-lactamase FRET ratio, 16 h; hits give high values. The gist of the method: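 Screen for p53 pathway agonists uses stably transfected p53RE-bla HCT-116 cells, 4,000 per well, treated 16 h at 37 C with compounds in DMSO.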
On the technique in general: Quantitative high-throughput screening tests each substance at several concentrations.

Experiment [5] is described as follows: qHTS assay for small molecule activators of the nuclear factor-kappa B (NF-kB) signaling pathway (AID 651749; active means well fitted activation curve with a large enough effect in the signal ratio; the % refers to the signal ratio; further: % of control where 0% means no effect). The following applies: NF-kB-bla ME-180 cells, beta-lactamase FRET ratio, 16 h; hits give high values. The gist of the method:
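Stably transfected ME-180 line; NF-kB response element upstream of beta-lactamase. Treatment: compound or DMSO, 16 hr. Detection: fluorescent FRET substrate.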

Experiment [6] is described as follows: qHTS assay for small molecule disruptors of the mitochondrial membrane potential - 1 hr assay (AID 651754; calls by dose curve; further: nearly all actives have a fitted effect of over 35% in size; further: potency means the concentration at half of the fitted maximal effect). The following applies: series mostly up to 92.2 µM. In a few lines:
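Steps: seed HepG2 cells and let attach overnight; pin-transfer compound or vehicle; incubate 1 hr at 37C; add Mito-MPS dye for 30 min; read two-channel fluorescence for monomer and aggregate forms.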

The nature of experiment [7]: qHTS assay for small molecule disruptors of the mitochondrial membrane potential - 5 hr assay (AID 651755; calls by dose curve; further: nearly all actives have a fitted effect of over 40% in size; further: potency means the concentration at half of the fitted maximal effect). Conditions: JC-1-type ratio dye; series mostly up to 92.2 µM. In a few lines:
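HepG2, 2,000 cells/well, overnight attach; cpd or DMSO 5 hr, 37C/5% CO2; Mito-MPS 30 min 37C; fluor 490/535 + 540/590 nm.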

Experiment [8] deals with Tumor necrosis factor (Homo sapiens) (UniProt P01375). Put plainly: qHTS assay to identify small molecules that stimulate Tumor Necrosis Factor-alpha (TNF-alpha) secretion (AID 651757; active means well fitted curve in the direction sought with a large enough effect in the signal ratio; the % refers to the signal ratio; further: 0% is about no effect). Conditions: Human cells, HTRF 665/615 ratio; series mostly up to 92.2 µM. The gist of the method: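 Secreted TNF-alpha from compound-treated THP-1 cells (17 hrs, 37 C) was quantified with a homogeneous time-resolved fluorescence antibody assay.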
Chain of Tumor necrosis factor (Homo sapiens) (P01375 whole entry, looked up): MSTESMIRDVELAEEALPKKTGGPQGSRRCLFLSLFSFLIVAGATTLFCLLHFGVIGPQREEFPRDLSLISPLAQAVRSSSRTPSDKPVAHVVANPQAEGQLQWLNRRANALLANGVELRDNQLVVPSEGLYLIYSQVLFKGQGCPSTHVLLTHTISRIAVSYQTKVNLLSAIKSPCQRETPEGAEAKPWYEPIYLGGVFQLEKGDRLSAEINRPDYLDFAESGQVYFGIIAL

The nature of experiment [9]: qHTS assay for small molecule agonists of the antioxidant response element (ARE) signaling pathway (AID 651741; active means well fitted activation curve with a large enough effect in the signal ratio; the % refers to the signal ratio; further: potency means the concentration at half of the fitted maximal effect; on activation: % of control where 0% means no effect). The following applies: HepG2 ARE-bla reporter, beta-lactamase FRET ratio, 16 h; series mostly up to 96 µM. In a few lines:
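Seeding 2,000 ARE-bla HepG2 cells per well preceded a 5 h incubation at 37 C/5% CO2 and a 16 h compound exposure at 37 C. Beta-lactamase reporter activity was then quantified by fluorescence after 2 h with LiveBLAzer B/G FRET substrate.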

Experiment [10] is described as follows: qHTS assay to identify small molecules that stimulate interleukin-8 (IL-8) secretion (AID 651758; active means well fitted activation curve with a large enough effect in the signal ratio; the % refers to the signal ratio; further: 0% is about no effect). Conditions: HTRF ratio (665/615); series mostly up to 92.2 µM. The gist of the method: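 Secreted IL-8 measured by TR-FRET sandwich (cryptate and XL665 antibodies) from THP-1 cells exposed to compound overnight (16 hrs, 37 C).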

`CCN(CC)S(=O)(=O)c1ccc(C(=O)O)cc1`: the call in [1] and in [3] was inactive. For the same compound, the Potency entry in experiment [2] was “inactive”.

As for `CC(=O)NS(=O)(=O)c1ccc(N)cc1`, the call in [1], in experiment [3] and in [8] was inactive. The Potency entry in experiment [2], in [6] and in [7] was “inactive” each time. Also, the results for the activation in experiment [4] and in experiment [5] were -3.02% and -0.656%, respectively.

As for `CCCCCCCCCCCCCCCCN`, the compound was classed as inactive in experiment [1] and in experiment [3]. Further, the Potency result in experiment [2] was “inactive”.

Take `Cc1cc(OI)c(C(C)C)cc1-c1cc(C(C)C)c(OI)cc1C`: the compound was called inactive in experiment [1] and in experiment [3]. In [2], the Potency entry was “inactive”.

As to `COc1ccc(O)cc1`, the result in experiment [1] and in [8] was inactive. In addition, the Potency result in [2] and in experiment [9] was “inactive” throughout. The activation is 1.27% in experiment [4] and 0.533% in experiment [5].

`O=C1c2cccc(O)c2C(=O)c2c(O)cccc21`: the compound was called inactive in experiment [1], in experiment [3] and in experiment [8]. Also, the Potency in experiment [9] is 29.8 µM (active); in [6], 4.73 µM (active); in experiment [7], 7.5 µM (active). For the same compound, the figures for the activation in experiment [4] and in experiment [5] were 3.77% and -0.734%, respectively.

With `C=CCNC(N)=S`, the outcome in experiment [1], in [8] and in experiment [10] was inactive. For the same compound, the Potency result in experiment [2] and in experiment [9] was “inactive” in each case. The activation is -1.91% in [4] and -0.527% in experiment [5].

For the compound `CCCC(O)C(CC)CO` (centres undefined), the compound was classed as inactive in [1], in [8] and in experiment [10]. For the same compound, the Potency result in [2] and in experiment [9] was “inactive” each time. Further, the activation in experiment [4] was 1.06%; in [5] it was 0.969%.

In the case of `CCCCCC(N)=O`, the compound was called inactive in [1] and in experiment [8]. In experiment [2], the Potency is 14.4 µM (active). Further, the Potency entry in experiment [9] is “inactive”. The activation was 0.75% in experiment [4] and 0.129% in experiment [5].

For the compound `OC[C@@H](O)[C@@H](O)[C@H](O)[C@H](O)CO`, in experiment [1], the outcome was inactive. The Potency result in [2] is “inactive”. Besides, the activation in [4] is -0.611%; in experiment [5], -2.19%.

As for `CCCCCCCCCCCCCCCCCCO`, in [1], the outcome was inactive. The activation in experiment [4] is -2.92%.

In the case of `CCCCCCCC(=O)OCC(COC(=O)CCCCCCC)OC(=O)CCCCCCC`, the compound was called inactive in [1] and in experiment [8]. Further, the Potency entry in experiment [2] is “inactive”. Besides, the activation in experiment [4] was -2.91%.

For the compound `CN(C/C=C/C#CC(C)(C)C)Cc1cccc2ccccc12`, the call in experiment [1] and in [3] was inactive.

As to `COc1ccccc1Oc1c(NS(=O)(=O)c2ccc(C(C)(C)C)cc2)nc(-c2ncccn2)nc1OCCO`, the Potency entry in experiment [2] was “inactive”. For the same compound, the call in experiment [3] was inactive.

As to `O=C(O)CCCCC1CCSS1` (centres undefined), the call in experiment [1], in experiment [8] and in [10] was inactive. Moreover, the Potency entry in [2] was “inactive”. Further, the Potency in experiment [9] is 48.6 µM (active) and 37.6 µM (active). Further, the activation in experiment [4] is -5.57% and 16.2%; in experiment [5], -0.268% and -2.59%.

For `Cc1c(C(=O)NCCO)[n+](=O)c2ccccc2n1[O-]`, the call in [1] was inactive. For the same compound, the Potency result in [2] was “inactive”. Also, the activation in experiment [4] was 3.58%; in [5] it was -3.75%.

In the case of `CCN(CC)C(=O)c1cccc(C)c1`, the compound was classed as inactive in experiment [1], in experiment [3], in experiment [8] and in experiment [10]. The Potency result in experiment [9] and in experiment [7] was “inactive” throughout.

`CC(=O)Nc1cccc(O)c1`: the compound was called inactive in experiment [1] and in experiment [8]. Also, the Potency entry in [2] and in experiment [9] was “inactive” in each case. The activation in [4] is -0.0293%; in experiment [5] it was 0.693%.

Regarding `Cc1cccc(C(=O)O)c1O`, the Potency result in experiment [2] was “inactive”.

For the compound `CC1CCN(CCCC(=O)c2ccc(F)cc2)CC1`, the Potency entry in experiment [2] was “inactive”.

In the case of `CC(=O)OCC(COC(C)=O)OC(C)=O`, the compound was classed as inactive in experiment [1], in experiment [8] and in experiment [10]. Besides, the Potency entry in [2] and in experiment [9] was “inactive” each time. The activation in experiment [5] was 0.2% and 0.487%.

In the case of `CC(=O)Nc1ccc(C(=O)O)cc1`, the outcome in [1] and in experiment [8] was inactive. Besides, the Potency result in experiment [2] is “inactive”. The figures for the activation in experiment [4] and in experiment [5] were -0.0847% and -1.2%, respectively.

Consider `CC[N+](CC)(CC(=O)Nc1c(C)cccc1C)Cc1ccccc1`, for which the result in [1] was inactive. Also, the Potency entry in experiment [2] and in experiment [9] was “inactive” in each case. Further, the activation in experiment [4] was -6.37%.

With `Cc1ccc(C(C)C)c(O)c1`, the call in experiment [1] was inactive. Moreover, the Potency result in experiment [2] and in experiment [9] was “inactive” throughout. For the same compound, the activation in [4] was -1.75%; in experiment [5], -1.79%.

On to `CN1CCCN=C1COC(=O)C(O)(c1ccccc1)C1CCCCC1` (centres undefined), for which the Potency entry in experiment [2] is “inactive”. In [3], the compound was called inactive.

With `O=C(c1ccccc1)C(O)c1ccccc1` (centres undefined), the call in [1] and in [8] was inactive. Further, the Potency result in experiment [2] and in experiment [9] was “inactive” each time. In addition, the activation in experiment [5] was -2.35% and -0.255%.

With `FC(F)(F)C(Cl)Br` (centres undefined), the call in [1], in [8] and in experiment [10] was inactive. The Potency result in experiment [2] was “inactive”. For the same compound, the activation in experiment [4] is -1.4%.

For `NS(=O)(=O)c1ccc(C(=O)O)cc1`, the Potency result in experiment [2] was “inactive”.

Turning to `NNC(=O)CP(=O)(c1ccccc1)c1ccccc1`, the call in [1] and in experiment [3] was inactive.

`O=C(O)Cn1c(C(=O)Nc2nc(-c3ccccc3Cl)cs2)cc2ccccc21`: the Potency result in [2] is “inactive”. Also, the call in experiment [3] was inactive.

With `CN/C(=C\[N+](=O)[O-])NCCSCc1csc(CN(C)C)n1`, the Potency entry in experiment [2] was “inactive”.

`Cc1ccsc1C(=CCCN1CCC[C@@H](C(=O)O)C1)c1sccc1C`: the result in experiment [1] and in experiment [3] was inactive.

Turning to `CC(=O)Nc1ccccc1`, the outcome in experiment [1] and in experiment [8] was inactive. For the same compound, the Potency entry in [2] was “inactive”. Moreover, the activation in experiment [5] was -0.999%.

Turning to `C[C@@H]1O[C@@H](OC[C@H]2O[C@@H](Oc3c(-c4ccc(O)c(O)c4)oc4cc(O)cc(O)c4c3=O)[C@H](O)[C@@H](O)[C@@H]2O)[C@H](O)[C@H](O)[C@H]1O`, the Potency entry in experiment [2] is “inactive”.

With `COc1cc(O)cc(O)c1`, the call in [1] and in [3] was inactive.

Take `Cc1cc(=O)[nH]c(=S)[nH]1`: the outcome in experiment [1], in experiment [8] and in experiment [10] was inactive. For the same compound, the Potency result in [2] is “inactive”. In addition, the activation is -1.35% in [4] and -0.135% in [5].

As for `Cc1cc(C)nc(NS(=O)(=O)c2ccc(N)cc2)n1`, the call in experiment [1] and in experiment [8] was inactive. Besides, the Potency result in [2] and in experiment [9] was “inactive” in each case. Also, in experiment [4], the activation was -3.59% and 3.14%.

Take `COC(=O)c1ccc(O)cc1`: the result in experiment [1] was inactive. Besides, the Potency entry in experiment [2] is “inactive”. Also, the Potency in experiment [9] was 19.3 µM (active). Further, the activation in [5] is -2.57%.

As to `NC(N)=NS(=O)(=O)c1ccc(N)cc1`, in experiment [2], the Potency entry was “inactive”. Besides, the result in experiment [3] was inactive.
